# Screens from PubChem BioAssay.
# Compounds with a hit are over-represented: about 11% of the library has one in this group of screens.
# IMPase cell inh = membrane-permeable compound that blocks inositol monophosphatase | CHO-M1 cells, IP1 accumulation, HTRF TR-FRET ratio | inhibition (IP1 accumulation), % at 46.1 µM | 120,000 tested, under 10 active; active = well fitted curve in the direction sought with a large enough effect in the signal ratio, not every such curve was filed as active; inconclusive = small, poorly fitted or top-dose-only effect, or a change in a side signal; inactive = no such curve, though single readings can be large or run the other way; the % refers to the signal ratio;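 note: cells stimulated with carbachol in lithium chloride buffer; higher means more IMPase inhibition seen as more IP1 and lower FRET ratio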
# Target sequence (P97697 whole entry, looked up): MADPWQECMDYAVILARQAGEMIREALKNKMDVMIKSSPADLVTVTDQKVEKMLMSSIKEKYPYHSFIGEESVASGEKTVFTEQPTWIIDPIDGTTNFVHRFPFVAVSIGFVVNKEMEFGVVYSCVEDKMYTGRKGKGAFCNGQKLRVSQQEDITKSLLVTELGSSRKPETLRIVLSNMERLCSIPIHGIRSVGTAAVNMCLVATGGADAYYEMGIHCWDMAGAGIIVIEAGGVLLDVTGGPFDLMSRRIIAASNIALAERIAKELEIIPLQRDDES
#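 CHO-M1, 2000 cells/well, cultured 16–30 h; cpd up to 46 uM; carbachol (50 uM solution, stimulation buffer w/ 50 mM LiCl, pH 7.4), 30 min 37C; IP-One TR-FRET, 10 min RT; Ex 320/Em 665, 620; Hill-fit AC50.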
# PNC assembly inh = blocks assembly of the perinucleolar compartment. 140,000 tested, 3.1% active. activity change (PNC), negative = inhibition, % at 10 µM. AID 2417. PC3M PTB-GFP, PNC prevalence imaging, 16 h; active compounds read low;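 active = readout at or below -70, meaning at least 70% loss of cells showing the perinucleolar compartment, a nuclear body marking cancer cells; inconclusive = readout between -30 and a set limit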
#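 PC3M cells stably expressing PTB-GFP, 750–1000 cells/well, treated 16 h at 37 °C with compound (23 nl of library stock), in duplicate. After paraformaldehyde fixation and Hoechst stain, imaged at 20x; PNC prevalence scored by image analysis.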
# HPGD block = inhibitors of human 15-hydroxyprostaglandin dehydrogenase (HPGD). Potency, µM, most hits filed as inhibitors. P15428. purified HPGD, NADH fluorescence kinetic, PGE2 substrate. 150,000 tested, 4.3% active; active = well fitted inhibition curve with a large enough effect, not every such curve was filed as active; inconclusive = small, poorly fitted or top-dose-only effect, or another doubt; inactive = no such curve, though single readings can be large or run the other way
#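 NADH formation kinetics: reaction with 30 uM PGE2 and 1 mM NAD+ (final), 20 nM enzyme, Tris-HCl pH 8 with Tween 20, after 15 min compound preincubation at room temperature. Fluorescence change, last versus first of five reads.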
# ALOX12 inhib = inhibitors of human 12-lipoxygenase (ALOX12); P18054; Potency, µM (doses to about 57.1 µM), usual class: inhibitors; purified 12-hLO, xylenol orange hydroperoxide absorbance; 150,000 tested, 0.12% active; note: nearly all actives have a fitted effect of over 55% in size
#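 150 nM 12hLO, 25 mM Hepes pH 7.0 + 0.01% Triton X-100; cpd preinc 15 min RT; 40 uM arachidonic acid, 30 min RT; Fe-XO 30 min; A573/A405 ratio as read-out.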
# ALDH1A1 inh = ALDH1A1 (human) enzyme inhibition; 220,000 tested, 7.3% active; Purified ALDH1A1, NADH fluorescence, propionaldehyde substrate; P00352; Potency, µM (top dose mostly 75.3 µM), hits mostly inhibitors; active = well fitted inhibition curve with a large enough effect, not every such curve was filed as active; inconclusive = small, poorly fitted or top-dose-only effect, or another doubt; inactive = no such curve, though single readings can be large or run the other way
# Target sequence (P00352 whole entry, looked up): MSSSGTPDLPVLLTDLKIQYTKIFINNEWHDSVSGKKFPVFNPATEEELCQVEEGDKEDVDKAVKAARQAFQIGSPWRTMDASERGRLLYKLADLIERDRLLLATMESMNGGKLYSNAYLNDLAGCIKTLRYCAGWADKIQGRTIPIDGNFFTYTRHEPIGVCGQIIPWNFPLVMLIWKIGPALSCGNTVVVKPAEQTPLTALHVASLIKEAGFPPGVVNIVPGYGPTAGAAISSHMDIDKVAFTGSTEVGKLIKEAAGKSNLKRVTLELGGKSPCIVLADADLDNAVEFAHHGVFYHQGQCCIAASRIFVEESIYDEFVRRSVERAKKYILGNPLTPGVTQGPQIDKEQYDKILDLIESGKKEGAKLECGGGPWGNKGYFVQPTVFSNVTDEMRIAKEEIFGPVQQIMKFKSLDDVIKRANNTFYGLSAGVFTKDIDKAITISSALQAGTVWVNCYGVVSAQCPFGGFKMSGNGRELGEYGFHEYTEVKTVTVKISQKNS
# IMPase Li cell = IMPase inhibition in cells with lithium potentiation | CHO-M1 cells, IP1 TR-FRET (IP-One), carbachol + lithium | Potency, µM (series often up to 59.4 µM), hits mostly inhibitors | 210,000 tested, 0.35% active | AID 1457;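 note: IP1 builds up when IMPase is blocked and the TR-FRET signal falls; nearly all actives have a fitted effect of over 50% in size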
#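 IP1 accumulation measured by competitive TR-FRET in lysed CHO-M1 cells after 30 min compound exposure at 37C, with a small lithium addition to potentiate weak responses. Hill-equation AC50 from ratio and donor-channel data.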
# Hits are given with their value; . = inactive; ? = inconclusive; / = no result shown; [ ] = dose if it differs, or a comment. Unless noted, calls come from the whole dose curve; as a rule, active = well fitted curve in the direction sought with a large enough effect; inconclusive = small, poorly fitted or top-dose-only effect, or another doubt; inactive = no such curve, though single readings can be large; an effect the other way counts as inactive or inconclusive.
SMILES,IMPase cell inh,PNC assembly inh,HPGD block,ALOX12 inhib,ALDH1A1 inh,IMPase Li cell
CC1CCCC(NC(=O)CSc2ccc(F)cc2)C1C (stereo unspecified),/,/,/,/,?,.
C[C@H](NC(=O)/C(C#N)=C/c1ccc(O)c(O)c1)c1ccccc1,.,/,.,20µM,?,.
CCOC(=O)CC1Sc2ccccc2NC1=S (stereo unspecified),/,/,/,/,7.9µM,/
Cc1nc(N2CCOCC2)c2nc(-c3ccccc3)n(C(C)CN(C)C)c2n1 (stereo unspecified),/,/,?,.,?,.
CN(c1ncc(C(F)(F)F)cc1Cl)n1cc(C(=O)O)c2ccccc2c1=O,.,.,.,.,.,.
O=C(Nc1ccc(OC(F)(F)F)cc1)Nc1cccnc1,/,/,/,/,.,/
CC(C)CC(=O)Nc1ccc(Nc2ccccc2)cc1,.,-100.0,11.2µM,.,.,.
Cc1ccc(O)c(NC(=O)/C=C/C(=O)O)c1,/,/,/,/,.,.
COc1ccc(CC(=O)NCc2ccc3c(c2)OCO3)cc1,.,?,.,.,?,.
Cc1ccccc1-c1ccc2ncnc(-n3ccnc3)c2c1,/,/,/,/,?,.
Cc1ccccc1NC(=O)c1ccc2c(c1)OCCO2,.,.,.,.,.,.
COc1ccc(C)cc1NC(=O)C(NCC1CCCO1)c1ccccc1 (stereo unspecified),/,.,.,.,18µM,.
Cc1ccn2c(CCc3nnc4cc(C)ccn34)nnc2c1,/,/,.,.[11.4 µM],.[13.5 µM],.
CC(=O)N1CCCc2cc(S(=O)(=O)NC(C(=O)NC(C)c3ccccc3)C(C)C)ccc21 (stereo unspecified),.,?,.,.,3.2µM,?
C/C(=N/NC(=O)CNC(=O)c1cccnc1)c1cccc([N+](=O)[O-])c1,/,/,/,/,.,.
COc1c(O)cc2c(c1O)C1OC(CO)C(O)[C@H](O)[C@H]1OC2=O (stereo partly specified),/,/,.,.,.,.
CC1CCc2c(sc3nnn(CC(=O)Nc4ccccc4Cl)c(=O)c23)C1 (stereo unspecified),.,/,/,/,/,/
CC(COc1ccc(/C=C/c2ccccc2)cc1)[N+](C)(C)C (stereo unspecified),/,/,?,/,.,.
COc1ccc(N2CCN(CC(O)COc3ccccc3C(C)(C)C)CC2)cc1 (stereo unspecified),.,/,/,/,/,/
CC1CC(=O)C2=C(C1)Nc1ncnn1C2c1ccccc1 (stereo unspecified),.,.,.,.,18µM,.
CCSc1nnc(NC(=O)c2cc3c(s2)CCCC3)s1,.,?,?,.,?,5.62µM
Cc1ccc(-c2nnn(CC(=O)N(Cc3cccs3)C(C(=O)NC3CCCC3)c3ccco3)n2)o1 (stereo unspecified),.,.,.,.,22µM,.
Cc1cc(C)c2[nH]c(O)c(N=NC(=S)NCC3CCCO3)c2c1 (stereo unspecified),/,.,.,.,0.079µM,.
CCCc1nnc(SCC(=O)Nc2ccc(OC)cc2)n1N,.,.,.,.,?,.
O=C(NC(=S)Nc1ccc(S(=O)(=O)Nc2nccs2)cc1)c1ccccc1F,/,/,/,/,2µM,.
SMILES,IMPase cell inh,PNC assembly inh,HPGD block,ALOX12 inhib,ALDH1A1 inh,IMPase Li cell
CCOC(=O)n1c(=O)oc2cc(S(=O)(=O)N3CCCCC3)ccc21,.,-100.0,.,.,.,.
Cc1cccc(NC(=O)c2ccc(C(=O)Nc3cccc(C)c3C)cc2)c1C,.,/,/,/,/,/
Cc1cc2oc(C(=O)Nc3ccc(S(=O)(=O)Nc4nccs4)cc3)cc(=O)c2cc1Cl,.,.,32µM,.,.,.
Cc1ccc(C)c(N2CCN(C(=S)Nc3ccc4nc(N5CCN(C)CC5)cc(C)c4c3)CC2)c1,/,/,/,/,.,.
C[n+]1c2n(c3ccccc31)N=C(c1ccc(-c3ccccc3)cc1)CS2,/,/,/,/,.,.
CCc1ccc2[nH]c(=O)c(CN(Cc3ccc(F)cc3)C(c3nnnn3CCN3CCOCC3)C(C)C)cc2c1 (stereo unspecified),.,-81,.,.,?,.
O=[N+]([O-])c1ccccc1-c1ccc(C(=S)N2CCCCC2)o1,/,/,/,/,22µM,/
Cc1cc(C(=O)OCC(=O)c2ccc(Br)s2)no1,?,.,?,?,?,6.31µM
COc1ccnc(N2CCN(c3ccc(Cl)cc3)CC2)c1C#N,.,?,?,.,12.6µM,.
O=c1c(-c2cccc(F)c2)nc2cncnc2n1-c1ccccc1,/,/,.,.,.,.
CC(C)(C)c1ccc(-c2nc(NC(=O)CSc3ncnc4sc5c(c34)CCCC5)ns2)cc1,.,/,/,/,/,/
NC(=O)c1cc[n+](CC2=C(C(=O)[O-])N3C(=O)[C@@H](NC(=O)Cc4cccs4)[C@@H]3SC2)cc1,.,/,.,.,.,.
COc1ccc(C2C(C(=O)N3CCOCC3)CCC(=O)N2c2ccc(OC)cc2)cc1 (stereo unspecified),.,?,.,.,14.1µM,.
Cc1cc(=O)oc2c1ccc1oc(/C(=N/O)c3ccccc3)c(C)c12,.,.,13µM,.,?,.
O=P(/C(=N/O)Sc1ccccc1)(N1CCOCC1)N1CCOCC1,.,?,.,.,.,.
Oc1ccc(CNc2ccccc2F)c2cccnc12,.,.,.,?,8.9µM,.
CCOC(=O)C1=C(C)NC(=O)NC1c1ccc(OCC(N)=O)cc1 (stereo unspecified),.,-100,.,.,.,.
COc1ccccc1NC(=O)CSc1nc2ccccc2n1C(C)=O,.,.,16µM,.,.,.
CCCCC(O)(CCN1CCOCC1)c1ccc(Cl)cc1 (stereo unspecified),.,.,.,.,28.2µM,.
CCOC(=O)C1=C(SCC)c2cc3c(n2C1=O)CCCC3,.,.,.,.,?,.
COC(=O)c1ccc(C)c(NC(=O)c2ccc(Cn3cc([N+](=O)[O-])cn3)o2)c1,/,?,.,.,.,.
CNc1ncnc2c1ncn2[C@@H]1O[C@H](CO)[C@H](O)[C@H]1O,/,/,.,/,.,.
COc1ccc(C(C)C)cc1S(=O)(=O)N1CCN(C)CC1,.,.,.,.,?,.
CCc1nc(N[C@H](C(=O)O)C(C)CC)c2oc3ccccc3c2n1 (stereo partly specified),.,.,.,.,0.501µM,.
CCOC(=O)c1ccc(NC(=O)CN2C(=O)C(=O)N(CC(C)C)C2=O)cc1,.,.,.,.,.,.
COc1ccc(-n2nc3cc(C)c(NC(=O)c4ccc(-c5ccc(Cl)cc5)o4)cc3n2)cc1,.,/,/,/,/,/
CC(C)CSc1ncc(-c2cccc(C(F)(F)F)c2)cn1,.,.,.,.,22µM,.
